The record followed here is PubChem BioAssay (NCI).

Test systems include SR leukemia; RPMI-8226 leukemia; OVCAR-8 ovarian; OVCAR-5 ovarian; OVCAR-4 ovarian; SK-OV-3 ovarian; IGROV1 ovarian; OVCAR-3 ovarian; HS 578T breast; NCI/ADR-RES ovarian; BT-549 breast; MDA-MB-435 melanoma; SW-620 colon; MCF7 breast; HCT-116 colon; HCC-2998 colon; KM12 colon; T-47D breast.
What all share (assay): NCI-60 one-dose screen, 48 h (100 = growth as untreated, 0 = no growth, -100 = all killed)
Conditions in all cases: 10 µM unless noted

Compounds without any hit were thinned out: in the full panel of roughly 83,000, 20% have a hit.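 Compound tested at a single concentration for 48 hours in 96-well plates; a percent growth value below 10 was scored as active.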 Values without a mark were called inactive. Active and inactive are the calls of the source.

`O=C(CN1C(=O)S/C(=C\C(Cl)=C\c2ccccc2)C1=O)NC1CCS(=O)(=O)C1` (stereo not drawn): the growth in the assay with SR leukemia is 14.2%; in the assay on RPMI-8226 leukemia it was 21.7%; in the assay with OVCAR-8 ovarian, 47.1%; in the assay with OVCAR-5 ovarian, 110%; in the assay with OVCAR-4 ovarian, 78.7%; in the assay on SK-OV-3 ovarian, 106%. For the same compound, the growth in the assay on IGROV1 ovarian was 41.3%; with OVCAR-3 ovarian, 19.4%; in the assay on HS 578T breast, 87.4%; in the assay with NCI/ADR-RES ovarian it was 84%; with BT-549 breast, 76.5%; in the assay with MDA-MB-435 melanoma, 66.2%. The growth with SW-620 colon is 22.6%; in the assay on MCF7 breast, 13.7%; in the assay on HCT-116 colon, 5.67% (active); in the assay with HCC-2998 colon, 103%; with KM12 colon it was 65.4%.
For `CCOC(=O)CNC1=C(Cl)C(=O)N(Cc2ccc(Cl)cc2)C1=O`, the growth in the assay with SR leukemia was 105%; with RPMI-8226 leukemia it was 96.6%; in the assay with OVCAR-8 ovarian, 100%; in the assay with OVCAR-5 ovarian it was 96.2%; in the assay on OVCAR-4 ovarian, 101%; with SK-OV-3 ovarian, 99.6%. Also, the growth with IGROV1 ovarian is 97.9%; in the assay on OVCAR-3 ovarian, 105%; in the assay with HS 578T breast it was 101%; with NCI/ADR-RES ovarian, 104%; in the assay on BT-549 breast, 109%; in the assay on MDA-MB-435 melanoma it was 105%. Also, the growth in the assay with SW-620 colon was 99.8%; in the assay on MCF7 breast, 99.7%; in the assay on HCT-116 colon it was 102%; in the assay on HCC-2998 colon it was 103%; in the assay on KM12 colon, 110%.
With `COC(=O)c1ccc2cc(OC)c(OC)cc2c1`, the growth with SR leukemia was 91.5%; in the assay on RPMI-8226 leukemia, 101%; with OVCAR-8 ovarian, 104%; in the assay on OVCAR-5 ovarian it was 101%; in the assay with OVCAR-4 ovarian it was 113%; with SK-OV-3 ovarian, 118%. Moreover, the growth with IGROV1 ovarian was 118%; in the assay on OVCAR-3 ovarian it was 112%; in the assay with HS 578T breast it was 105%; with T-47D breast, 96.1%; in the assay on BT-549 breast, 90.5%; with MDA-MB-435 melanoma, 98.8%. The growth in the assay on SW-620 colon was 99%; with MCF7 breast, 92.2%; in the assay on HCT-116 colon, 95.6%; in the assay on HCC-2998 colon it was 98.8%; in the assay with KM12 colon, 108%.
As for `N#Cc1c(-c2ccccc2)nc2c(c(-c3ccc(Cl)cc3)nn2-c2ccccc2)c1-c1ccc([N+](=O)[O-])cc1`, the growth was 63.4% in the assay with SR leukemia; 101% with RPMI-8226 leukemia; 98.5% in the assay with OVCAR-8 ovarian; 99.9% in the assay with OVCAR-5 ovarian; 109% in the assay on OVCAR-4 ovarian; 102% with SK-OV-3 ovarian. Further, the growth with IGROV1 ovarian is 103%; with OVCAR-3 ovarian, 126%; in the assay with HS 578T breast it was 104%; with NCI/ADR-RES ovarian, 101%; with BT-549 breast, 111%; in the assay on MDA-MB-435 melanoma it was 103%. The growth with SW-620 colon was 96.1%; in the assay on MCF7 breast, 91.7%; in the assay on HCT-116 colon, 88.9%; in the assay on HCC-2998 colon it was 120%; in the assay on KM12 colon, 102%.
Take `CN(C)CCC(CCN(C)C)(C(=O)O)c1ccccc1`: the growth was 110% in the assay with SR leukemia; 99.8% in the assay on RPMI-8226 leukemia; 102% in the assay with OVCAR-8 ovarian; 99.2% in the assay on OVCAR-5 ovarian; 105% in the assay with OVCAR-4 ovarian; 102% in the assay on SK-OV-3 ovarian. Further, the growth in the assay with IGROV1 ovarian was 93.7%; in the assay with OVCAR-3 ovarian, 113%; in the assay on HS 578T breast, 111%; in the assay on NCI/ADR-RES ovarian, 112%; in the assay with T-47D breast, 104%; in the assay with BT-549 breast, 96.5%. Further, the growth is 110% with SW-620 colon; 94.1% with MCF7 breast; 104% in the assay on HCT-116 colon; 101% in the assay on HCC-2998 colon; 102% with KM12 colon.
On to `Nc1ncccc1O`, for which the growth with SR leukemia is 65.5%; with RPMI-8226 leukemia, 87%; in the assay on OVCAR-8 ovarian, 81%; in the assay on OVCAR-5 ovarian, 98.7%; in the assay with OVCAR-4 ovarian it was 98.4%; with SK-OV-3 ovarian, 107%. The growth is 67.2% in the assay with IGROV1 ovarian; 131% in the assay with OVCAR-3 ovarian; 109% in the assay with HS 578T breast; 77% in the assay on NCI/ADR-RES ovarian; 93.7% in the assay with BT-549 breast; 109% with MDA-MB-435 melanoma. Moreover, the growth in the assay on SW-620 colon was 51%; with MCF7 breast, 68.6%; in the assay on HCT-116 colon, 37.9%; with HCC-2998 colon it was 97.4%; in the assay with KM12 colon it was 100%.
Turning to `CC[C@@H](C(=O)[C@@H](C)[C@@H](O)[C@H](C)[C@@H]1O[C@@H]([C@@H](CC)C(=O)ONC(=O)c2ccccc2O)CC[C@@H]1C)C1O[C@]2(C=CC(=O)[C@]3(CC[C@@](C)([C@H]4CC[C@](O)(CC)[C@H](C)O4)O3)O2)[C@H](C)C[C@@H]1C` (stereo partly drawn), the growth in the assay with SR leukemia is 1.64% (active); in the assay with RPMI-8226 leukemia, 24.6%; with OVCAR-8 ovarian, 54.9%; in the assay on OVCAR-5 ovarian, 47%; with OVCAR-4 ovarian it was 53.3%; in the assay with SK-OV-3 ovarian, 120%. Also, the growth in the assay on IGROV1 ovarian was 58.8%; with OVCAR-3 ovarian it was 5.93% (active); in the assay with HS 578T breast, 43.9%; with NCI/ADR-RES ovarian, 48.7%; in the assay with BT-549 breast, 36.2%; with MDA-MB-435 melanoma, 63%. Besides, the growth in the assay with SW-620 colon is 40.8%; in the assay with MCF7 breast it was 17.8%; in the assay with HCT-116 colon it was 36.7%; with HCC-2998 colon, 58.7%; in the assay on KM12 colon, 51.3%.
For `c1cc(OCCN2CCCC2)ccc1CNc1ccc2nc(CCC3CCCCC3)[nH]c2c1`, the growth with SR leukemia is 7.84% (active); in the assay on RPMI-8226 leukemia it was -8.82% (active); in the assay with OVCAR-8 ovarian, 43%; in the assay with OVCAR-5 ovarian it was 67.5%; with OVCAR-4 ovarian, 56.7%; in the assay on SK-OV-3 ovarian, 99.3%. Besides, the growth in the assay on IGROV1 ovarian is 46.3%; in the assay on OVCAR-3 ovarian, 49.6%; in the assay on HS 578T breast it was 44.1%; with NCI/ADR-RES ovarian, 85%; with BT-549 breast it was 82.5%; with MDA-MB-435 melanoma, -50.7% (active). Besides, the growth was 8.87% (active) in the assay with SW-620 colon; 3.44% (active) in the assay with MCF7 breast; 15.3% with HCT-116 colon; 19.7% in the assay with HCC-2998 colon; 52.5% with KM12 colon.
For `CCCn1c(=S)sc2c(NNC(C)=O)nc(C)nc21`, the growth in the assay with SR leukemia is 158%; in the assay with RPMI-8226 leukemia it was 93.1%; in the assay with OVCAR-8 ovarian, 102%; with OVCAR-5 ovarian, 98%; in the assay on OVCAR-4 ovarian, 101%; in the assay on SK-OV-3 ovarian, 99.9%. The growth in the assay on IGROV1 ovarian was 37.1%; in the assay on OVCAR-3 ovarian, 118%; in the assay on HS 578T breast, 97.7%; with NCI/ADR-RES ovarian it was 101%; with BT-549 breast it was 110%; in the assay on MDA-MB-435 melanoma it was 115%. The growth with SW-620 colon is 101%; in the assay on MCF7 breast, 95.9%; in the assay on HCT-116 colon, 95.3%; in the assay with HCC-2998 colon, 94.8%; in the assay on KM12 colon, 97%.
